These results are taken from PubChem BioAssay AID1259240 (Keith Lab, Institute of Cancer Science, University of …, 2017).

SMILES strings stand for the structures. Unmarked numbers belong to inactive results. Active and inactive are the calls of the source. Cut-off read from the data, not from the text of the source: active = fold change mostly below about -2 (no sharp cut-off); inactive = mostly above about -1.8.

The nature of the experiment: modulation of TERT promoter-driven luciferase – cell-based, luciferase reporter, human, primary screen (AID 1259240). Particulars: A2780 TERT promoter luciferase reporter, 16 h; at 20 µM, fold versus average of vehicle-only wells.
Consider `CN1C(C(=O)c2ccccc2)=C(OC(=O)c2ccc(F)cc2)c2ccccc2S1(=O)=O`, for which the fold change is 1.16.

As to `CCOC(=O)c1sc(NC(=O)c2cc(C)no2)c(C(=O)OCC)c1C`, the fold change was 1.26.

On to `Cn1c(CC(=O)NC(C)(C)CO)c(Sc2ccccc2)c2ccccc21`, for which the fold change is -2.11 (active).

Consider `O=c1oc2cc(O)ccc2cc1S(=O)(=O)c1ccccc1`, for which the fold change was -1.16.

For `Cc1c(NC(=O)c2cc(CC(C)C)on2)c(=O)n(-c2ccccc2)n1C`, the fold change was -1.7.

In the case of `Cn1c2ccccc2c2cnn(CC(=O)N3CCN(C4CCCCC4)CC3)c(=O)c21`, the fold change was -1.05.

For `O=C(Nc1ccc2nc3n(c(=O)c2c1)CCCCC3)C(=O)NC1CCCCC1`, the fold change is -1.44.

Turning to `FC(F)(F)c1cccc2c1[nH]c1nc3ccccc3nc12`, the fold change is -1.1.

With `CC(=O)c1ccc(N2CCN(C(=O)CCCc3nnc4n5nc(C)nc5c5ccccc5n34)CC2)cc1`, the fold change was -1.6.

For the compound `N#Cc1ccccc1Cn1c(=O)n(-c2ccc(CC(=O)NCc3ccco3)cc2)c(=O)c2sccc21`, the fold change is -1.2.

Regarding `CN1CCN(C(=O)c2cc3c(=O)[nH]c4ccccc4c3n2C)CC1`, the fold change was -1.19.

Turning to `Cc1ccc2c(C)nc(NC3=NCN(C4CCCC4)CN3)nc2c1`, the fold change is -2.

Take `O=C(O)CN1C(=O)/C(=C\c2ccc(-c3ccccc3)o2)SC1=S`: the fold change was -1.88.

For the compound `Cn1c(=O)c2c(SCC(=O)N3CCCc4ccccc43)nc(-c3ccco3)nc2n(C)c1=O`, the fold change is 1.45.

As for `CN(C)c1ccc(/C=c2\sc3nc(-c4ccco4)nn3c2=O)cc1`, the fold change was 1.37.

On to `CC1CCCC(NC(=O)CC(C)(C)CC2=NS(=O)(=O)c3ccccc3N2)C1C` (centres undefined), for which the fold change was 1.01.

For `O=C(NCCc1c[nH]c2ccccc12)C1CCN(c2ccc(N3CCOCC3)nn2)CC1`, the fold change is -1.29.

With `CCOC(=O)Cn1c(=O)oc2cc(S(=O)(=O)NCc3cccs3)ccc21`, the fold change was -1.2.

In the case of `Cn1c(=O)cc(SCC(=O)Nc2nc3ccccc3[nH]2)c2ccccc21`, the fold change was -1.01.

In the case of `COc1ccc(-c2nnc3c4ccccc4c(C)nn23)cc1S(=O)(=O)NC(C)C`, the fold change was -1.07.

For the compound `COc1ccc(S(=O)(=O)n2nc(-c3ccc(OC)cc3OC)cc2N)cc1`, the fold change was 1.19.

`O=C(NCCN1CCCCCC1)C1CCC(CNS(=O)(=O)c2cccc3nsnc23)CC1` (centres undefined): the fold change is -1.56.

Turning to `Cc1noc(C(=O)Nc2cccnc2Cl)c1Cl`, the fold change was 1.48.

Consider `CCOC(=O)Cn1c(=O)oc2cc(S(=O)(=O)NC3CCN(C(=O)OCC)CC3)ccc21`, for which the fold change is 1.58.

Take `Cc1nc2sc3c(NC4CCCCC4)ncnc3c2c2c1COC(C)(C)C2`: the fold change was -1.55.

`COC(=O)c1ccc(-c2nn(C)c(=O)c3ccccc23)cc1`: the fold change was -1.09.

In the case of `O=C1c2cccnc2C(=O)N1CNc1ccccn1`, the fold change is -1.26.

In the case of `CC(C)Oc1ccc(-c2cc(C(F)(F)F)n3ncc(C#N)c3n2)cc1`, the fold change was -2.17 (active).

As for `CCOC(=O)c1nnn(-c2nonc2N)c1CNc1ccc(F)cc1`, the fold change is 1.3.

Take `Cn1c2ccccc2c2cnn(CC(=O)N3CCN(c4ccccn4)CC3)c(=O)c21`: the fold change was -1.1.

Take `CCCCN(C)C(=O)Cn1ncc2c3ccccc3n(C)c2c1=O`: the fold change is 1.16.

Take `CC1(C)CC2CC(C)(CN2C(=O)CSc2nc(-c3ccco3)cc(C(F)(F)F)n2)C1` (centres undefined): the fold change is -1.47.

Take `Cc1csc(NC(=O)C2=CCN(S(=O)(=O)c3ccccc3)CC2)n1`: the fold change was 1.13.

Turning to `CCN1C(=O)N/C(=C/c2cn(CC(=O)Nc3ccc(Cl)cc3)c3ccccc23)C1=O`, the fold change was -1.87.

As for `CCc1ccc(CNc2ccc3c(c2)ncn3C(C)C)cc1`, the fold change was -2.78 (active).

For the compound `CN(C1=NS(=O)(=O)c2cc([N+](=O)[O-])ccc21)c1ccccc1`, the fold change was -2.35 (active).

Turning to `O=C(Cn1c(=O)oc2cc(S(=O)(=O)NC3CCCC3)ccc21)N1CCCC1`, the fold change was -1.19.

For `CC1CCOC2(O1)C(=O)N(CN1CCN(c3cccc(Cl)c3)CC1)c1ccccc12` (centres undefined), the fold change is -1.15.

In the case of `Cc1ccc2c(C)nc(NC3=NCN(CCN4CCOCC4)CN3)nc2c1`, the fold change is 1.05.
